MITF TRPM1 HTS: MITF TRPM1 promoter activation in melanoma cells. AID 588334. SK-MEL-5 TRPM1-promoter luciferase, 24 h; % of positive control, neutral wells = 0. 300,000 tested, 0.75% active. activation, % at 12.5 µM;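 active = mean activation of at least 80% with every replicate also reaching 80%; inconclusive = mean reaches 80% but some replicate falls short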
Vif inh: inhibitors of HIV Vif; HEK293T cells, Vif self-association by quenched fluorescence, imaging, 24 h; inhibition, % at 7.49 µM; 340,000 tested, 0.35% active; in the data active = inhibition above about 50%, passing the limit was not always enough; inconclusive = no clear call, values can overlap the other calls; inactive = below about 31%
Wnt act: activates Wnt/beta-catenin signaling in a reporter cell assay. activator, plate reader. activation, % at 9.35 µM. 300,000 tested, 1.2% active; in the data active = activation above about 30%, passing the limit was not always enough; inconclusive = no clear call, values can overlap the other calls
N-glyco inh: N-linked glycosylation inhibition; D54 ERlucT glycosylation luciferase reporter, 24 h; percent of 100 nM tunicamycin response; reporter increase, % at 12.5 µM; 360,000 tested, 0.23% active; AID 588692;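 active = mean luciferase reporter signal, scaled so untreated is 0 and the glycosylation-blocking control 100, at or above a set limit in every replicate; inconclusive = mean reaches the limit but not every replicate does; inactive = mean below the limit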;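 note: luciferase carries N-glycosylation sites so blocking glycosylation raises the light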
PvdQ inh: blocks Pseudomonas aeruginosa PvdQ acylase activity | purified PvdQ acylase, fluorescence plate reader | inhibition, % at 10 µM | 340,000 tested, 0.063% active; in the data active = inhibition above about 30%, passing the limit was not always enough; inconclusive = no clear call, values can overlap the other calls
esBAF inh: inhibitors of esBAF chromatin remodeling in mouse ES cells; Bmi1-luciferase knock-in reporter, 24 h; 100% = twice the neutral-well signal; reporter increase, % at 12.5 µM; 350,000 tested, 2% active; in the data active = activation above about 40%; inconclusive = no clear call, values can overlap the other calls;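 note: a rise in the Bmi1 reporter signal indicates esBAF inhibition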
Each line names hits and unclear results; the compound was inactive in the other large screens; ! = a repeat was not active. The list is not random: actives were taken first. Their share in the collection is about 2.9%.

Cc1ccc(NC(=O)c2scc3c2CCCC3)cc1	MITF TRPM1 HTS 115 (no result: esBAF inh)
Cc1ccc(OCCOc2ccc(Br)cc2)c([N+](=O)[O-])n1	MITF TRPM1 HTS 123, esBAF inh 65
CCS(=O)(=O)Nc1ccc2c(c1)C(=O)N(C)C[C@@H](OC)[C@@H](C)CN(C)[C@@H](C)CO2	none (no result: MITF TRPM1 HTS, Vif inh, Wnt act, N-glyco inh, PvdQ inh)
CCN(c1ccccc1)S(=O)(=O)c1cc(C(=O)Nc2ccccc2Cl)ccc1F	PvdQ inh 49 (no result: esBAF inh)
CO[C@@H]1CN(C)C(=O)c2cc(NC(C)=O)ccc2OC[C@@H](C)NC[C@@H]1C	none (no result: MITF TRPM1 HTS, Vif inh, Wnt act, N-glyco inh, PvdQ inh)
COc1cccc(C(=O)OCC(=O)c2c[nH]c3ccccc23)c1OC	esBAF inh 44
CCC(=O)Nc1c(-c2ccc3ccccc3c2)nc2ccccn12	none
Cc1ccc2nc(SCc3nc4ccccc4c(=O)[nH]3)[nH]c2c1	esBAF inh 51
COc1ccc2nc(NC(=O)C3CCCO3)sc2c1 (stereo unspecified)	none (no result: esBAF inh)
COc1cc(/C=N/N(C)c2ccccc2)cc(Cl)c1O	esBAF inh 50
O=C(Nc1ccc2ccccc2c1)c1cccc([N+](=O)[O-])c1	MITF TRPM1 HTS 98.2, esBAF inh 85.7
Cc1ccc(/C=C\c2nccc3c2[nH]c2ccccc23)cc1	esBAF inh 55
Cc1ccc(-n2ncc3c(NCc4cccnc4)ncnc32)c(C)c1	none (no result: esBAF inh)
CC#CCN1c2ccccc2[C@]23C[C@@H](C(=O)OC)N(C(=O)c4cc(C)oc4C)C2=NC(C(=O)OC)=C(C(=O)OC)[C@H]13	N-glyco inh 33
O=c1sc(/C=N/Nc2ccccc2)c(Cl)n1Cc1ccccc1	Wnt act 46.4 (no result: esBAF inh)
Cc1ccc(S(=O)(=O)N(C)C[C@@H]2Oc3ccc(NC(=O)CCC(F)(F)F)cc3C(=O)N([C@@H](C)CO)C[C@H]2C)cc1	none (no result: MITF TRPM1 HTS, Vif inh, Wnt act, N-glyco inh, PvdQ inh)
C[C@@H]1CN([C@H](C)CO)C(=O)c2cc(NC(=O)CCC(F)(F)F)ccc2O[C@@H](C)CCCCO[C@@H]1CN(C)S(=O)(=O)c1cn(C)cn1	none (no result: MITF TRPM1 HTS, Vif inh, Wnt act, N-glyco inh, PvdQ inh)
C/C(=N\NC(=O)c1ccoc1C)c1ccccc1	none (no result: MITF TRPM1 HTS, PvdQ inh, esBAF inh)
Cc1ccc2c(c1)COc1c3ccc(C(=O)NCCO)cc3nn1-2	MITF TRPM1 HTS 102, Wnt act 52, esBAF inh 62
O=C(N/N=C/c1ccc2nccnc2c1)c1ccccc1O	Wnt act 38 (no result: MITF TRPM1 HTS, Vif inh, N-glyco inh, PvdQ inh, esBAF inh)
O=[N+]([O-])c1ccccc1-c1cc(-c2ccccc2O)n[nH]1	Wnt act 36, esBAF inh 55
C[C@@]12C(=O)Nc3cc(F)ccc3C(=O)N1[C@H]1c3ccccc3OC[C@@H]1[C@@H]2c1ccccc1	N-glyco inh 26 (no result: Wnt act)
COc1ccc(NC(=O)Nc2ccc3c(c2)CC(=O)N([C@H](C)CO)C[C@@H](C)[C@H](CN(C)C(=O)Nc2ccc(C(F)(F)F)cc2)O3)cc1	none (no result: MITF TRPM1 HTS, Vif inh, Wnt act, N-glyco inh, PvdQ inh)
C[C@H]1CN([C@@H](C)CO)C(=O)c2cccc(NS(=O)(=O)c3cccs3)c2O[C@@H]1CN(C)S(=O)(=O)c1cn(C)cn1	none (no result: MITF TRPM1 HTS, Vif inh, Wnt act, N-glyco inh, PvdQ inh)
CO[C@H]1CC[C@@H]2CCN(C)C(=O)C[C@@H](c3ccccc3)CN(C)C(=O)c3cccc(C#N)c3OC[C@H]1O2	none (no result: MITF TRPM1 HTS, Vif inh, Wnt act, N-glyco inh, PvdQ inh)
Cc1noc(C)c1NC(=O)N(C)C[C@@H]1Oc2ccc(NC(=O)Nc3cccc4ccccc34)cc2CC(=O)N([C@H](C)CO)C[C@H]1C	none (no result: MITF TRPM1 HTS, Vif inh, Wnt act, N-glyco inh, PvdQ inh)
CCC(C)NC(=O)c1ccc2c(SCC(=O)O)c3c(nc2c1)CCCC3 (stereo unspecified)	none
COc1ccc(NC(=O)N(C)C[C@@H]2Oc3c(NC(=O)c4cnccn4)cccc3C(=O)N([C@@H](C)CO)C[C@H]2C)cc1	none (no result: MITF TRPM1 HTS, Vif inh, Wnt act, N-glyco inh, PvdQ inh)
COCC(=O)Nc1ccc2c(c1)OC[C@H](C)N(CC1CC1)C[C@@H](C)[C@@H](OC)CN(C)C2=O	none (no result: MITF TRPM1 HTS, Vif inh, Wnt act, N-glyco inh, PvdQ inh)
CO[C@H]1CN(C)C(=O)c2cc(NC(=O)c3cccc(Oc4ccccc4)c3)ccc2OC[C@H](C)NC[C@H]1C	none (no result: MITF TRPM1 HTS, Vif inh, Wnt act, N-glyco inh, PvdQ inh)
Cc1ccc(N2C(=O)c3ccc(N)cc3C2=O)cc1C	esBAF inh 89.5 (no result: MITF TRPM1 HTS, Wnt act)
COc1ccc(OC)c(/C(O)=C/C(=O)C(=O)Nc2cc(C)ccc2OC)c1	Vif inh 61
CCOC(=O)c1c(C)[nH]c(C(=O)OCc2ccc(F)cc2)c1C	esBAF inh 49
CC(C)(C)c1ccc(C(=O)NC(=S)Nc2sc3c(c2C#N)CCC3)cc1	none (no result: esBAF inh)
CC(=Nc1ccc(C)cc1C)c1sc2ccccc2c1O	none (no result: esBAF inh)
Cc1c(-c2nc(-c3ccncc3)no2)cccc1[N+](=O)[O-]	none (no result: esBAF inh)
Fc1ccc2cnc(-c3ccsc3)cc2c1	none (no result: MITF TRPM1 HTS, Vif inh, N-glyco inh, PvdQ inh, esBAF inh)
CCS(=O)(=O)NCC[C@H]1CC[C@H](NC(=O)Nc2cc(Cl)cc(Cl)c2)[C@H](CO)O1	none (no result: MITF TRPM1 HTS, Vif inh, Wnt act, N-glyco inh, PvdQ inh)
O=C(Nc1ccc(N2CCOCC2)c(Cl)c1)c1cccnc1Cl	none
CC[C@@]1(c2ccccc2OC)ON(c2ccccc2C(F)(F)F)C1=O	N-glyco inh 43
Nc1c(C(=O)C2CC2)sc2nc3c(cc12)CCC3	MITF TRPM1 HTS 117 (no result: esBAF inh)
CNC[C@@H]1OCCCC[C@H](C)Oc2ccc(NS(=O)(=O)c3ccc(C)cc3)cc2C(=O)N([C@H](C)CO)C[C@H]1C	esBAF inh 55 (no result: MITF TRPM1 HTS, Vif inh, Wnt act, N-glyco inh, PvdQ inh)
N#CCCCc1cc2cc(F)ccc2cn1	none
COc1ccc(-c2ccc(C#N)c(SCC(=O)NC3CC3)n2)cc1OC	Vif inh 78.5 (no result: esBAF inh)
Fc1ccc2cc(-c3cccnc3)ncc2c1	esBAF inh 50
CCNC(=O)C[C@@H]1CC[C@@H]2[C@H](COC[C@@H](O)CN2C(=O)C2CCCC2)O1	none (no result: MITF TRPM1 HTS, Vif inh, Wnt act, N-glyco inh, PvdQ inh)
CC(=Nc1ccc(C)cc1)c1sc2ccccc2c1O	Wnt act 46 (no result: esBAF inh)
O=C(C[C@@H]1C[C@@H]2c3cc(NC(=O)C4CCOCC4)ccc3O[C@@H]2[C@H](CO)O1)NCc1ccc(Oc2ccccc2)cc1	none (no result: MITF TRPM1 HTS, Vif inh, Wnt act, N-glyco inh, PvdQ inh)
COc1ccc(S(=O)(=O)Nc2ccc3c(c2)C(=O)N([C@@H](C)CO)C[C@H](C)[C@@H](CN(C)Cc2ccc(-c4ccccc4)cc2)O3)cc1	none (no result: MITF TRPM1 HTS, Vif inh, Wnt act, N-glyco inh, PvdQ inh)
COc1c(C)cccc1C(=O)Nc1ccc(N2CCOCC2)c(Cl)c1	MITF TRPM1 HTS 89, esBAF inh 59 (no result: Wnt act)
Cc1ccc(O)c(C2=NNC(c3ccc(Cl)cc3)C2)c1 (stereo unspecified)	Wnt act inconclusive (no result: esBAF inh)
c1ccc2c(c1)nc(N1CCOCC1)c1c3ccccc3[nH]c21	N-glyco inh 39 (no result: esBAF inh)
O=C(Nc1ccc(N2CCOCC2)nc1)c1ccccc1Cl	esBAF inh 45
COc1ccc(CCn2c(N)c(S(=O)(=O)c3cccs3)c3nc4ccccc4nc32)cc1OC	none
CNc1cccc(-c2cccc(O)c2)n1	esBAF inh 53 (no result: MITF TRPM1 HTS, PvdQ inh)
CC(C)C(=O)Nc1nc(-c2ccc3c(c2)CCN3C(=O)C2CC2)cs1	none
CCN1[C@H](C(=O)NCC(F)(F)F)[C@@H](CO)[C@@H]2Cn3c(ccc(-c4ccccc4)c3=O)[C@@H]21	none (no result: MITF TRPM1 HTS, Vif inh, Wnt act, N-glyco inh, PvdQ inh)
COc1ccc(CCNC(=O)C2CCN(S(=O)(=O)c3ccc(C)cc3)CC2)cc1OC	Wnt act 62.0
C[C@H]1CCCCO[C@H](CN(C)C(=O)Nc2ccc(F)cc2)[C@@H](C)CN([C@@H](C)CO)C(=O)c2cc(NC(=O)Nc3ccc4c(c3)OCO4)ccc2O1	esBAF inh 51! (no result: MITF TRPM1 HTS, PvdQ inh)
O=C(c1ccc(-c2cccc(Cl)c2Cl)o1)N1CCOCC1	MITF TRPM1 HTS 86, Wnt act 34
c1ccc(-c2noc(-c3cccc4ccccc34)n2)cc1	esBAF inh 76 (no result: Vif inh, Wnt act)
